From PubChem BioAssay AID652070 (Broad Institute, 2013)
Records with an inconclusive call do not appear. Activity calls are given as the source filed them. How the calls were made is not given here.

Assay: apoptosis induction over several timepoints – cell-based, HT29 HRAS, caspase 3/7 luminescence, multiple timepoints, dry powder, mechanism study for HRAS target identification (AID 652070)
Settings: HT29 HRAS cells; max activity: measured here: third timepoint caspase 3/7, at 0.068 µM, stronger effect = higher value unless noted; series mostly up to 35 µM
In the case of `COc1ccc(N(C(=O)CCl)C(C(=O)NCCc2ccccc2)c2cccs2)cc1Cl` (configuration not stated), the max activity is reported as 22.2% [measured here: third timepoint caspase 3/7, at 8 µM, stronger effect = higher value] and the outcome is reported as “inactive”.
For `O=C(NCCOCCOCCOc1ccc(N(C(=O)CCl)C(C(=O)NCCc2ccccc2)c2cccs2)cc1Cl)c1ccc(COC2C#CCCCCC2)cc1` (configuration not stated), the max activity was 24.4% and the outcome was “inactive”.
With `CCC(=O)N(c1ccc(OC)c(Cl)c1)C(C(=O)NCCc1ccccc1)c1cccs1` (configuration not stated) the max activity was 17.8% and the outcome was “inactive”.
For `CO[C@H]1C[C@@H]2CC[C@@H](C)[C@@](O)(O2)C(=O)C(=O)N2CCCC[C@H]2C(=O)O[C@H]([C@H](C)C[C@@H]2CC[C@@H](O)[C@H](OC)C2)CC(=O)[C@H](C)/C=C(\C)[C@@H](O)[C@@H](OC)C(=O)[C@H](C)C[C@H](C)/C=C/C=C/C=C/1C`, the outcome was “inactive” and the max activity was 31.1% [measured here: third timepoint caspase 3/7, at 35 µM, stronger effect = higher value].
With `Cc1onc(C(=O)N2CCN(C(c3ccc(Cl)cc3)c3ccc(Cl)cc3)CC2)c1[N+](=O)[O-]` the outcome was “inactive” and the max activity was 13.3% [measured here: third timepoint caspase 3/7, at 0.0001 µM, stronger effect = higher value].
With `Cc1onc(C(=O)N2CCN(C(c3ccc(Cl)cc3)c3ccc(OCCOCCOCCNC(=O)OC(C)(C)C)cc3)CC2)c1[N+](=O)[O-]` (configuration not stated) the max activity was 22.2% [measured here: third timepoint caspase 3/7, at 0.0001 µM, stronger effect = higher value] and the outcome was “inactive”.
